About 83,000 compounds went through this panel and 20% of them were active in at least one assay; those are over-represented in the sample as a whole.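 The endpoint reported here, percent growth, reads 100 for growth as untreated, 0 for no net growth and -100 for all cells dead.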 The source made the active and inactive calls. Rule for the calls: active = growth percent below 10; inactive = the rest.
The compounds below were run on SR leukemia (assay: NCI-60 one-dose screen, 48 h (100 = growth as untreated, 0 = no growth, -100 = all killed)). Details: 10 µM unless noted.
`Clc1ccc2c(NCCNc3nc(-c4ccccc4)cc(-c4ccccc4)n3)ccnc2c1` was tested, and the growth was -19.4% (active).
With `Cc1ccc(N(CC(=O)Nc2ccc(S(=O)(=O)N3CCC(N4CCCC4)CC3)cc2)S(=O)(=O)c2ccc(Cl)cc2)cc1` the growth was -29.5% (active).
For `Oc1ccc(Nc2ccccc2)cc1`, the growth was 94.2% (inactive).
In the case of `CCCCCCCCNc1cccc2c1C(=O)c1ccccc1C2=O`, the growth is reported as 108% (inactive).
In the case of `Cc1cc(N(CCCNc2ccnc3cc(Cl)ccc23)Cc2ccco2)nc(N2CCN(C)CC2)n1`, the growth is reported as -16.7% (active).
`C=C1C(=O)O[C@H]2[C@H]1CC/C(Cn1cc(-c3ccc(OC)cc3)nn1)=C\CC[C@@]1(C)O[C@@H]21` was tested, and the growth was -10.8% (active).
With `O=c1[nH]c2c3ccncc3cc(-c3cccc(Cl)c3)c2c2cnccc12` the growth was 14.3% (inactive).
With `O=C1CNCCN1` the growth was 102% (inactive).
In the case of `COc1ccc(/C=C/C(=O)NCC(C)O)cc1` (centres undefined), the growth is reported as 105% (inactive).
With `O=C1Nc2ccccc2/C1=C/c1cn(CCCn2c3ccccc3c(=O)c3ccccc32)c2ccccc12` the growth was 84% (inactive).
For `Cn1cc(-c2csc(-c3c[nH]c4ccc(F)cc34)n2)c2cccnc21`, the growth was 27.2% (inactive).
For `Cc1cc(Cl)nc(N(CCCNc2ccnc3cc(Cl)ccc23)Cc2ccco2)n1`, the growth was -13.7% (active).
`COc1cc(/C=C/c2cc(/C=C/c3ccc(O)c(OC)c3)n(-c3ccc(Cl)cc3)c(=O)n2)ccc1O` was tested, and the growth was 36.4% (inactive).
In the case of `CC1(c2ccccc2)OC1C(=O)O` (centres undefined), the growth is reported as 101% (inactive).
`COc1cc(/C=C2\C(=O)N(CC(O)COc3cc(O)c4c(=O)cc(-c5ccccc5)oc4c3)c3ccccc32)cc(OC)c1O` (centres undefined) was tested, and the growth was 45.9% (inactive).
In the case of `Oc1cccc2oc(=S)[nH]c12`, the growth is reported as 90.4% (inactive).
With `COc1ccc2c(c1)c(-c1nc(-c3c[nH]c4ncccc34)cs1)cn2CCN` the growth was 0.217% (active).
`C=C(C)[C@@H]1CC[C@]2(C(=O)N3CCCNCC3)CC[C@]3(C)[C@H](CC[C@@H]4[C@@]5(C)CCC(=O)C(C)(C)[C@@H]5CC[C@]43C)[C@@H]12` was tested, and the growth was 8.04% (active).
In the case of `Cc1ccc(NC2CC(=O)N(c3c(C)cc(C)cc3C)C2=O)c(C)c1` (centres undefined), the growth is reported as 95.3% (inactive).
In the case of `CC1c2ccccc2N(S(=O)(=O)c2ccccc2)C1C` (centres undefined), the growth is reported as 34.8% (inactive).
In the case of `Nc1ccc(Cl)cn1`, the growth is reported as 113% (inactive).
For `CCc1nnc(NC(=O)c2ccoc2COc2ccccc2)s1`, the growth was 26.4% (inactive).
`Nc1c2c(nc3ccc(Br)cc13)CC(c1ccccc1)CC2=O` (centres undefined) was tested, and the growth was 27.1% (inactive).
In the case of `CC(C)(C)n1cc(-c2ccnc(NCCCNS(=O)(=O)c3ccc(Cl)cc3)c2)c(-c2cccc(F)c2)n1`, the growth is reported as 32.9% (inactive).
`COc1cc(/C=N/NC(=S)NNC(=S)NC2CCCCC2)cc(OC)c1OC` was tested, and the growth was 96.9% (inactive).
`COc1ccc2[nH]c(-c3ccc(Cl)cc3)cc(=O)c2c1` was tested, and the growth was 100% (inactive).
`Cc1cc(N(CCCNc2ccnc3cc(Cl)ccc23)Cc2ccco2)nc(Cl)n1` was tested, and the growth was 21.7% (inactive).

The compounds below were run on RPMI-8226 leukemia in the same assay as above. Details: 10 µM unless noted.
`COc1cc2c3c(c4c5ccccc5[nH]c4c2c(OC)c1OC)C(=O)N(O)C3=O` was tested, and the growth was 31.6% (inactive).
With `Cc1cc2nc3c4cc(O)ccc4n(CCN(C)C)c3nc2cc1C` the growth was -11.2% (active).
In the case of `Cc1csc(Nc2nc(-c3ccc(Cl)cc3)nc(C(Cl)(Cl)Cl)n2)n1`, the growth is reported as 76.7% (inactive).
For `Cc1cc(C)nc(NC(N)=NCCc2ccccc2)n1`, the growth was 49.7% (inactive).
For `COc1cc(-c2c(C#N)c(-c3cccs3)nc3c2c(-c2ccccc2)nn3-c2ccccc2)ccc1O`, the growth was 94.3% (inactive).
In the case of `CN1CCN(c2ccc3nc(-c4[nH]ncc4Nc4ncnc5c4OCCCN5)[nH]c3c2)CC1`, the growth is reported as -36.3% (active).
`COC(=O)[C@]12CC[C@@H](C)[C@H](C)[C@@H]1C1=CC[C@@H]3[C@@]4(C)C[C@@H](O)[C@H](O)[C@@](C)(CO)C4=CC[C@@]3(C)[C@]1(C)CC2` was tested, and the growth was -15.2% (active).
With `O=C(NO)c1ccc(Cn2c(=O)n(-c3ccccc3)c(=O)c3ccccc32)cc1` the growth was 14.8% (inactive).
For `COC(=O)[C@]12CC[C@@H](C)[C@H](C)[C@@H]1C1=CC(=O)[C@@H]3[C@@]4(C)C[C@@H](O)[C@H](O)[C@@]5(C)COC(=C45)C[C@@]3(C)[C@]1(C)CC2`, the growth was 51.2% (inactive).
For `Cn1cc(-c2csc(-c3cn(CCN)c4ccc(F)cc34)n2)c2cccnc21`, the growth was 67.9% (inactive).
For `CC/C=C\C[C@H]1CC=C2C(=O)C=C[C@@H]2CC=CCCCC(=O)O[C@@H](CCCCC)CC=C2C(=O)C=C[C@@H]2CC=CCCCC(=O)O[C@@H](CCCCC)CC=C2C(=O)C=C[C@@H]2CC=CCCCC(=O)O[C@@H](CCCCC)CC=C2C(=O)C=C[C@@H]2CC=CCCCC(=O)O1`, the growth was 0.23% [7.9 µM] (active).
With `Clc1ccc2c(NCCNc3nc(-c4ccccc4)cc(-c4ccccc4)n3)ccnc2c1` the growth was -34.4% (active).
For `Cc1ccc(N(CC(=O)Nc2ccc(S(=O)(=O)N3CCC(N4CCCC4)CC3)cc2)S(=O)(=O)c2ccc(Cl)cc2)cc1`, the growth was -3.71% (active).
`Oc1ccc(Nc2ccccc2)cc1` was tested, and the growth was 97.5% (inactive).
`CCCCCCCCNc1cccc2c1C(=O)c1ccccc1C2=O` was tested, and the growth was 105% (inactive).
For `Cc1cc(N(CCCNc2ccnc3cc(Cl)ccc23)Cc2ccco2)nc(N2CCN(C)CC2)n1`, the growth was 3.87% (active).
With `C=C1C(=O)O[C@H]2[C@H]1CC/C(Cn1cc(-c3ccc(OC)cc3)nn1)=C\CC[C@@]1(C)O[C@@H]21` the growth was -33.3% (active).
With `O=c1[nH]c2c3ccncc3cc(-c3cccc(Cl)c3)c2c2cnccc12` the growth was 27.1% (inactive).
For `O=C1CNCCN1`, the growth was 98.9% (inactive).
`COc1ccc(/C=C/C(=O)NCC(C)O)cc1` (centres undefined) was tested, and the growth was 105% (inactive).
For `O=C1Nc2ccccc2/C1=C/c1cn(CCCn2c3ccccc3c(=O)c3ccccc32)c2ccccc12`, the growth was 90% (inactive).
With `Cn1cc(-c2csc(-c3c[nH]c4ccc(F)cc34)n2)c2cccnc21` the growth was 52% (inactive).
`Cc1cc(Cl)nc(N(CCCNc2ccnc3cc(Cl)ccc23)Cc2ccco2)n1` was tested, and the growth was -28.9% (active).
In the case of `COc1cc(/C=C/c2cc(/C=C/c3ccc(O)c(OC)c3)n(-c3ccc(Cl)cc3)c(=O)n2)ccc1O`, the growth is reported as 64.5% (inactive).
`CC1(c2ccccc2)OC1C(=O)O` (centres undefined) was tested, and the growth was 108% (inactive).
With `COc1cc(/C=C2\C(=O)N(CC(O)COc3cc(O)c4c(=O)cc(-c5ccccc5)oc4c3)c3ccccc32)cc(OC)c1O` (centres undefined) the growth was 57.9% (inactive).
In the case of `Oc1cccc2oc(=S)[nH]c12`, the growth is reported as 106% (inactive).
With `COc1ccc2c(c1)c(-c1nc(-c3c[nH]c4ncccc34)cs1)cn2CCN` the growth was 52.7% (inactive).
For `C=C(C)[C@@H]1CC[C@]2(C(=O)N3CCCNCC3)CC[C@]3(C)[C@H](CC[C@@H]4[C@@]5(C)CCC(=O)C(C)(C)[C@@H]5CC[C@]43C)[C@@H]12`, the growth was 92% (inactive).
`CC1c2ccccc2N(S(=O)(=O)c2ccccc2)C1C` (centres undefined) was tested, and the growth was 91.9% (inactive).
In the case of `Nc1ccc(Cl)cn1`, the growth is reported as 101% (inactive).
In the case of `CCc1nnc(NC(=O)c2ccoc2COc2ccccc2)s1`, the growth is reported as 30.8% (inactive).
With `Nc1c2c(nc3ccc(Br)cc13)CC(c1ccccc1)CC2=O` (centres undefined) the growth was 17.8% (inactive).
In the case of `CC(C)(C)n1cc(-c2ccnc(NCCCNS(=O)(=O)c3ccc(Cl)cc3)c2)c(-c2cccc(F)c2)n1`, the growth is reported as 52.3% (inactive).
`COc1cc(/C=N/NC(=S)NNC(=S)NC2CCCCC2)cc(OC)c1OC` was tested, and the growth was 70.1% (inactive).
In the case of `COc1ccc2[nH]c(-c3ccc(Cl)cc3)cc(=O)c2c1`, the growth is reported as 96.3% (inactive).
In the case of `Cc1cc(N(CCCNc2ccnc3cc(Cl)ccc23)Cc2ccco2)nc(Cl)n1`, the growth is reported as 18.6% (inactive).

From PubChem BioAssay (NCI)
